Measured values taken from PubChem BioAssay (NCATS).
Records with an inconclusive call do not appear. The source made the active and inactive calls. The call rests on the fitted dose curve; in most records, active means well fitted curve in the direction sought with a large enough effect; inconclusive means small, poorly fitted or top-dose-only effect, or another doubt; inactive means no such curve, though single readings can be large; an effect the other way counts as inactive or inconclusive.

Tests used:
[1] = biological target: Cellular tumor antigen p53 (Homo sapiens) (UniProt P04637); test: Primary qHTS for small molecule compounds that upregulate eGFP-tagged delta133p53alpha (in N-terminal) cells. (AID 2060322); details: NCI-H358 eGFP-delta133p53alpha fluorescence, 24 h; activation: active compounds read high;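 further: 0% = DMSO vehicle and 100% = reference activator; nearly all actives have a fitted effect of over 75% in size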
Chain of Cellular tumor antigen p53 (Homo sapiens) (P04637 whole entry, looked up): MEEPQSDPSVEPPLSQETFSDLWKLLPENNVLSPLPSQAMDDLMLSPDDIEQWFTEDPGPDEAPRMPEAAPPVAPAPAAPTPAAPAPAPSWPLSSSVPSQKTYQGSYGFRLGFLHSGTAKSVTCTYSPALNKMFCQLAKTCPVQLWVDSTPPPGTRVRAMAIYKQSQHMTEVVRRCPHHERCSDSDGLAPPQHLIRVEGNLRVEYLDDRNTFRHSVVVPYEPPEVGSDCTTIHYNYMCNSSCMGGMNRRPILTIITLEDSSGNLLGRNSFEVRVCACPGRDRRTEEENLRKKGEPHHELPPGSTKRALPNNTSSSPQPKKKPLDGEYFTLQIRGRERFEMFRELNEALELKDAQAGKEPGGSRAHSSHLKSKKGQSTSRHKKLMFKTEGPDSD
Method in brief: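 NCI-H358 cells pre-induced 24 h with 10 ng/ml doxycycline to express N-terminal eGFP-delta133p53alpha, then dosed 24 h at 37C without doxycycline; fixed, Hoechst-stained, GFP intensity by laser scanning cytometry, normalized to DMSO (0%) and 57.5 uM 5-azacytidine (100%).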

[2] = biological target: Aldehyde dehydrogenase, mitochondrial (Homo sapiens) (UniProt P05091); test: qHTS for Inhibitors of the Aldehyde Dehydrogenase Family (ALDH2) Primary screen (AID 2061308); details: ALDH2 enzyme inhibition qHTS, 1536-well; series mostly up to 56 µM;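 further: plate controls were vehicle for no effect and reference inhibitor for full effect; nearly all actives have a fitted effect of over 55% in size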
[3] = biological target: Retinaldehyde dehydrogenase 3 (Homo sapiens) (UniProt P47895); test: qHTS for Inhibitors of the Aldehyde Dehydrogenase Family (ALDH1A3) Primary screen (AID 2061315); details: ALDH inhibition qHTS; series mostly up to 56 µM;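 further: plate controls were DMSO vehicle for no effect and reference inhibitor for full effect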

CC[C@]1(O)CC2CN(CCc3c([nH]c4ccccc34)[C@@](C(=O)OC)(c3cc4c(cc3OC)N(C=O)[C@H]3[C@@](O)(C(=O)OC)[C@H](OC(C)=O)[C@]5(CC)C=CCN6CC[C@]43[C@@H]65)C2)C1 (stereo partly specified)
inactive: activation [1] -0.333% | Potency [2] | Potency [3]

CC1CCC2C(C)(C)[C@@H](O)CC[C@]2(C)C12Cc1c(O)cc3c(c1O2)CN(C(CCC(=O)O)C(=O)O)C3=O (stereo partly specified)
inactive: activation [1] 23.2% | Potency [2] | Potency [3]

CC(C)c1ccc2c(c1)C(=O)CC1C(C)(C(=O)O)CCCC21C (stereo unspecified)
inactive: activation [1] 3.57% | Potency [2] | Potency [3]

CCOc1ccc2nc(SCCN3CCOCC3)[nH]c2c1
inactive: activation [1] -7.64% | Potency [2] | Potency [3]

CC1(C)CCCC2(C)C1CC=C1C(=O)OC(O)C12O (stereo unspecified)
inactive: activation [1] -6.11% | Potency [2] | Potency [3]

C[C@@H]1CC[C@]2(C(=O)O)CC[C@]3(C)C(=CCC4[C@@]5(C)CC[C@H](O)C(C)(C)C5C(O)C[C@]43C)[C@@H]2[C@]1(C)O (stereo partly specified)
inactive: activation [1] 0.893% | Potency [2] | Potency [3]

C[C@@H]1O[C@@H](O[C@H]2[C@H](OC(=O)[C@]34CCC(C)(C)C[C@H]3C3=CCC5[C@@]6(C)CC[C@H](O[C@@H]7O[C@H](CO[C@@H]8OC[C@H](O)[C@H](O)[C@H]8O[C@@H]8OC[C@@H](O)[C@H](O)[C@H]8O)[C@@H](O)[C@H](O)[C@H]7O)C(C)(C)C6CC[C@@]5(C)[C@]3(C)C[C@H]4O)O[C@H](CO)[C@@H](O)[C@@H]2O)[C@H](O[C@@H]2O[C@H](CO)[C@@H](O)[C@H](O)[C@H]2O)[C@H](O)[C@H]1O[C@@H]1OC[C@@H](O)[C@H](O[C@@H]2OC[C@@H](O)[C@H](O)[C@H]2O)[C@H]1O (stereo partly specified)
inactive: activation [1] -9.92% | activity change, negative = inhibition [2] 6.45% [at 11.2 µM] | activity change, negative = inhibition [3] 8.82% [at 11.2 µM]
